Km data for one compound are collected here from PubChem BioAssay AID651998 (The Scripps Research Institute Molecular Screening Center, 2013).

For this experiment, the target named is Acyl-protein thioesterase 1 (Homo sapiens) (UniProt O75608). The experiment in a line: LYPLA1 enzyme kinetics with inhibitors – biochemical, substrate-based fluorescence, Ki, Km, late-stage follow-up (AID 651998). The following applies: recombinant LYPLA1, resorufin acetate hydrolysis fluorescence, without test compound, enzyme Km for substrate.
Chain of Acyl-protein thioesterase 1 (Homo sapiens) (O75608 whole entry, looked up): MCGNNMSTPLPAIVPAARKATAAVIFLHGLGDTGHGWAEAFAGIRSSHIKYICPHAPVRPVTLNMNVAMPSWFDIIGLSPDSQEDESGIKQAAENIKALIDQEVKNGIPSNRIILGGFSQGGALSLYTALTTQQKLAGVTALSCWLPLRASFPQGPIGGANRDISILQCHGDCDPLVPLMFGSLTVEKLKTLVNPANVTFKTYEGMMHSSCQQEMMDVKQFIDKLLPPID

For orientation: Km means the substrate concentration at which the rate is half of its maximum. Take `O=C(CN1CCN(C(=O)c2ccco2)CC1)Nc1cc(C(F)(F)F)ccc1Cl`: the Km worked out at 28.3 µM.
